According to ChEMBL document CHEMBL2218924, “A broad activity screen in support of a chemogenomic map for kinase signalling research and drug discovery” (Biochem J, 2013):

Each compound was assayed against Proto-oncogene tyrosine-protein kinase ROS (Homo sapiens) (UniProt P08922). Details: at 10 µM.
Chain of Proto-oncogene tyrosine-protein kinase ROS (Homo sapiens) (P08922 whole entry): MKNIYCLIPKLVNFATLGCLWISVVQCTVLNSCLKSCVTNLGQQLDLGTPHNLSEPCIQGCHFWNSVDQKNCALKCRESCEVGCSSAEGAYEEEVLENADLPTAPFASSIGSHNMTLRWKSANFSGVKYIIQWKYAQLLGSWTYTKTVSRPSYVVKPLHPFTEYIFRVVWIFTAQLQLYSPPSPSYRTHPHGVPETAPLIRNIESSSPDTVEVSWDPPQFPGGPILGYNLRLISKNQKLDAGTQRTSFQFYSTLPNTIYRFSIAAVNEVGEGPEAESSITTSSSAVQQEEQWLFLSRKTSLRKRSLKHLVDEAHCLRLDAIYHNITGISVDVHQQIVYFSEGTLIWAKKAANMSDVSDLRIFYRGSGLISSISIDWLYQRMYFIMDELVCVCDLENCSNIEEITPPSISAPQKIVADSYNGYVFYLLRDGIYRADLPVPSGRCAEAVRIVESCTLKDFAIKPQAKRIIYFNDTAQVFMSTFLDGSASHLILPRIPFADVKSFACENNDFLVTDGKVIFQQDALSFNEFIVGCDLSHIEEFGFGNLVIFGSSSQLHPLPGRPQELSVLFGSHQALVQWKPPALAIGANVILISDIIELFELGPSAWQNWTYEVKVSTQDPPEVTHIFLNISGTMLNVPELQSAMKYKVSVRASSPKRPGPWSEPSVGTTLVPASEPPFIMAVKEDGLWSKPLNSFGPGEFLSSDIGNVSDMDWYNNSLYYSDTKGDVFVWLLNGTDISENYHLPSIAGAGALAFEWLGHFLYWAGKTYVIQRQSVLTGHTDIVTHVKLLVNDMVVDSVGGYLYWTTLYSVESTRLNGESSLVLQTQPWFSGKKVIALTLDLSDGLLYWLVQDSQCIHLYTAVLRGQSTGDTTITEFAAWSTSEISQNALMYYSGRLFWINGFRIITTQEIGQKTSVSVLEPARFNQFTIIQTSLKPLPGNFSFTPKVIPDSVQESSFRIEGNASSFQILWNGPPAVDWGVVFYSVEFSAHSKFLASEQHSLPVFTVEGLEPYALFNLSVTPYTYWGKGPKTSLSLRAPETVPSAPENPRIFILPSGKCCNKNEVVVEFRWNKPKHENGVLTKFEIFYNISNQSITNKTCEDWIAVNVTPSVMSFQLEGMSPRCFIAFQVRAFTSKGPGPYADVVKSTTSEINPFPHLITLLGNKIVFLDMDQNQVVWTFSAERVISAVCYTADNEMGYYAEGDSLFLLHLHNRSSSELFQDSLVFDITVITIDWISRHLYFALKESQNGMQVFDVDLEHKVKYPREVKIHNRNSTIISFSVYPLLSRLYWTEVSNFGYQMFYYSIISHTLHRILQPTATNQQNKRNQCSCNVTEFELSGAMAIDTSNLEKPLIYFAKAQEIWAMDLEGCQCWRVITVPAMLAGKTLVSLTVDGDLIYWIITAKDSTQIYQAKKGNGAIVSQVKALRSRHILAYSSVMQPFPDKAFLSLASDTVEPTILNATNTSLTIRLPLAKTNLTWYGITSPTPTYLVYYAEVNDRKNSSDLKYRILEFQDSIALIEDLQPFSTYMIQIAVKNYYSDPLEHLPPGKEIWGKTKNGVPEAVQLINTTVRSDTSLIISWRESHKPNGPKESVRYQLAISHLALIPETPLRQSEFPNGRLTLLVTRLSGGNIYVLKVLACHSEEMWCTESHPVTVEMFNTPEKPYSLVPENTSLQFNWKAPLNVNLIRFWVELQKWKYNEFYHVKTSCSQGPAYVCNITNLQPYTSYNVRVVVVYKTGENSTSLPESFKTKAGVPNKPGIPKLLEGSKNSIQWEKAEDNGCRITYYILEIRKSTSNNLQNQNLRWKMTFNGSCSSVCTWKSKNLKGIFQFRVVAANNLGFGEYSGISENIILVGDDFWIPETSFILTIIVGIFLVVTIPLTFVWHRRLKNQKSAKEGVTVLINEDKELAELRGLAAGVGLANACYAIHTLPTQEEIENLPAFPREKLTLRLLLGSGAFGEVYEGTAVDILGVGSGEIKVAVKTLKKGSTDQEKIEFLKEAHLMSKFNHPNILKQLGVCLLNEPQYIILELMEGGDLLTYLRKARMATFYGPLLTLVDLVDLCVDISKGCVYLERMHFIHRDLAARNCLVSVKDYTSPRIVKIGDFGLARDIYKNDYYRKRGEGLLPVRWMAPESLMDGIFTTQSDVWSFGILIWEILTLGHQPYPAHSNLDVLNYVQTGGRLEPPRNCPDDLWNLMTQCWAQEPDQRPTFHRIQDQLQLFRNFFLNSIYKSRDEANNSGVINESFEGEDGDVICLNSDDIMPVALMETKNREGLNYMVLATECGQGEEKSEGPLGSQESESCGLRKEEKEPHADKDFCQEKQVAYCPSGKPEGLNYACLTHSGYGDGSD

Compound	residual activity
CCC(=O)Nc1ccc2ncnc(Nc3cccc(Br)c3)c2c1	98%
Cc1nc2cc3nc(-c4cccs4)cnc3cc2n1C	112%
O=C1c2ccccc2-[n+]2ccc3c([nH]c4ccccc43)c21	88%
Cc1ccc(S(=O)(=O)/C=C/C#N)cc1	92%
N#Cc1cnc2cnc(NCc3cccnc3)cc2c1Nc1ccc(F)c(Cl)c1	52%
CC(=O)O/N=C1\C(=C2\C(=O)Nc3cc(Br)ccc32)Nc2ccccc21	90%
CO[C@H]1C[C@@H]2CC[C@@H](C)[C@@](O)(O2)C(=O)C(=O)N2CCCC[C@H]2C(=O)O[C@H]([C@H](C)C[C@@H]2CC[C@@H](O)[C@H](OC)C2)CC(=O)[C@H](C)/C=C(\C)[C@@H](O)[C@@H](OC)C(=O)[C@H](C)C[C@H](C)/C=C/C=C/C=C/1C	92%
O=C1NC(=O)/C(=C/c2ccc3c(c2)OC(F)(F)O3)S1	108%
CCN(CC)CCCCN1c2ccccc2Oc2ccc(Cl)cc21	101%
O=C(Nc1cccc(Nc2cc(Nc3cccc(C(F)(F)F)c3)ncn2)c1)C1CC1	88%
Cc1ccc(NC2=CC(=O)c3sc(C)nc3C2=O)cc1	88%
COc1ccc(CNc2nc(N(CCO)CCO)nc3c2ncn3C(C)C)cc1	85%
Oc1ccc(-c2nc(-c3ccc(F)cc3)c(-c3ccncc3)[nH]2)cc1	104%
CC[n+]1c(/C=C/N(C)c2ccccc2)n(-c2ccccc2)c2ccc(-c3nc4ccccc4s3)cc21	102%
O=Nc1c(-c2c(O)[nH]c3ccccc23)[nH]c2ccccc12	88%
Nc1ccc2ncnc(NCCc3ccc(Oc4ccccc4)cc3)c2c1	100%
O=c1c2ccccc2[nH]c(=S)n1CCN1CCC(=C(c2ccc(F)cc2)c2ccc(F)cc2)CC1	99%
CC(C)n1cnc2c(NCc3ccccc3)nc(NCCCO)nc21	93%

Compound	residual activity
Cc1cc2ncc(-c3ccccc3)nc2cc1C	100%
O=c1cc(-c2cccc3c2Sc2ccccc2S3)oc(N2CCOCC2)c1	96%
Cc1nc(-c2ccccc2)c(-c2ccncc2)o1	97%
CNc1cc2c(Nc3cccc(Br)c3)ncnc2cn1	99%
Nc1n[nH]c2nnc(-c3c(-c4ccccc4)nn4ccccc34)cc12	80%
CC(=O)c1ccc(N2CCOCC2)cc1O	98%
Cc1cncc2cccc(S(=O)(=O)N3CCCN(C(=O)CN)C[C@H]3C)c12	82%
O=C1NC(=O)/C(=C\c2ccc3nccnc3c2)S1	99%
COc1cc2ncnc(Nc3ccc(O)c(Br)c3)c2cc1OC	84%
CCOc1cc2ncnc(Nc3cccc(Br)c3)c2cc1OCC	100%
Nc1cccc(-c2cc3c(Oc4cccc(O)c4)ncnc3[nH]2)c1	60%
Nc1nc(Nc2ccc(S(N)(=O)=O)cc2)nn1C(=S)Nc1c(F)cccc1F	16%
NC(=O)c1ccc2[nH]c(-c3ccc(Oc4ccc(Cl)cc4)cc3)nc2c1	84%
O=C1Nc2cc(Br)ccc2/C1=C1/Nc2ccccc2/C1=N\O	87%
Oc1ccc(Nc2nc(-c3ccc(Cl)cc3)cs2)cc1	97%
COc1cc2ncnc(Nc3ccc(Oc4ccccc4)cc3)c2cc1OC	101%
c1ccc(-c2n[nH]c3c2oc2ccccc23)cc1	93%

Each compound was assayed against T1, Tyrosine-protein kinase receptor TYRO3 (Homo sapiens) (UniProt Q06418). Details: at 1 µM.
T1 sequence (whole entry): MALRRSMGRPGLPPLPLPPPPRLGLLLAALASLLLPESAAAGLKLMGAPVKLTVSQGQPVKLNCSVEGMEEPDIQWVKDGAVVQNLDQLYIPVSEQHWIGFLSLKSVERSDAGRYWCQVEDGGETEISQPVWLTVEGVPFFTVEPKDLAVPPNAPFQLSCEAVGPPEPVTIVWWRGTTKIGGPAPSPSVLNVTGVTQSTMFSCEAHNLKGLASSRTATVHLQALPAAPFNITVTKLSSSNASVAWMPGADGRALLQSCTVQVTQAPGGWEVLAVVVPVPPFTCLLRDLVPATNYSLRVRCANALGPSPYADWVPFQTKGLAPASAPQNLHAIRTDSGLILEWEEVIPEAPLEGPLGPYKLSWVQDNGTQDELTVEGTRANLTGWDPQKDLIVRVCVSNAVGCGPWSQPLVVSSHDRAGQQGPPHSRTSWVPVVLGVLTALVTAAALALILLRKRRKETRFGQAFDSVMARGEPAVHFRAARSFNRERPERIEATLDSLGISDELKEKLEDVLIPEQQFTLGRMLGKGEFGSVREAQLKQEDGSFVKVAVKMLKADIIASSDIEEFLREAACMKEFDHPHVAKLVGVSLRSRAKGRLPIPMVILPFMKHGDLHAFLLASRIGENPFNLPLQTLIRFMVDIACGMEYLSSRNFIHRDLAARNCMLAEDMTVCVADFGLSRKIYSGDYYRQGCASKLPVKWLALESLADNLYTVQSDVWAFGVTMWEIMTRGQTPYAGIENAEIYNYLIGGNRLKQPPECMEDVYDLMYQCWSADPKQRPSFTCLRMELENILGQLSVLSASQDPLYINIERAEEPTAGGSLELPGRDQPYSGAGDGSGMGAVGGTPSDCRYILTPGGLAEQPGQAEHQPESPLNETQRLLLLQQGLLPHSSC

Compound	residual activity
CCC(=O)Nc1ccc2ncnc(Nc3cccc(Br)c3)c2c1	90%
Cc1nc2cc3nc(-c4cccs4)cnc3cc2n1C	98%
O=C1c2ccccc2-[n+]2ccc3c([nH]c4ccccc43)c21	104%
Cc1ccc(S(=O)(=O)/C=C/C#N)cc1	107%
CC(=O)O/N=C1\C(=C2\C(=O)Nc3cc(Br)ccc32)Nc2ccccc21	100%
CO[C@H]1C[C@@H]2CC[C@@H](C)[C@@](O)(O2)C(=O)C(=O)N2CCCC[C@H]2C(=O)O[C@H]([C@H](C)C[C@@H]2CC[C@@H](O)[C@H](OC)C2)CC(=O)[C@H](C)/C=C(\C)[C@@H](O)[C@@H](OC)C(=O)[C@H](C)C[C@H](C)/C=C/C=C/C=C/1C	94%
O=C1NC(=O)/C(=C/c2ccc3c(c2)OC(F)(F)O3)S1	96%
CCN(CC)CCCCN1c2ccccc2Oc2ccc(Cl)cc21	108%
O=C(Nc1cccc(Nc2cc(Nc3cccc(C(F)(F)F)c3)ncn2)c1)C1CC1	88%
Cc1ccc(NC2=CC(=O)c3sc(C)nc3C2=O)cc1	98%
COc1ccc(CNc2nc(N(CCO)CCO)nc3c2ncn3C(C)C)cc1	116%
Oc1ccc(-c2nc(-c3ccc(F)cc3)c(-c3ccncc3)[nH]2)cc1	103%
CC[n+]1c(/C=C/N(C)c2ccccc2)n(-c2ccccc2)c2ccc(-c3nc4ccccc4s3)cc21	99%
O=Nc1c(-c2c(O)[nH]c3ccccc23)[nH]c2ccccc12	62%
Nc1ccc2ncnc(NCCc3ccc(Oc4ccccc4)cc3)c2c1	113%
O=c1c2ccccc2[nH]c(=S)n1CCN1CCC(=C(c2ccc(F)cc2)c2ccc(F)cc2)CC1	82%
CC(C)n1cnc2c(NCc3ccccc3)nc(NCCCO)nc21	105%

Compound	residual activity
O=c1cc(-c2cccc3c2Sc2ccccc2S3)oc(N2CCOCC2)c1	93%
Cc1nc(-c2ccccc2)c(-c2ccncc2)o1	98%
CNc1cc2c(Nc3cccc(Br)c3)ncnc2cn1	77%
Nc1n[nH]c2nnc(-c3c(-c4ccccc4)nn4ccccc34)cc12	102%
CC(=O)c1ccc(N2CCOCC2)cc1O	86%
Cc1cncc2cccc(S(=O)(=O)N3CCCN(C(=O)CN)C[C@H]3C)c12	83%
O=C1NC(=O)/C(=C\c2ccc3nccnc3c2)S1	89%
COc1cc2ncnc(Nc3ccc(O)c(Br)c3)c2cc1OC	38%
CCOc1cc2ncnc(Nc3cccc(Br)c3)c2cc1OCC	51%
Nc1cccc(-c2cc3c(Oc4cccc(O)c4)ncnc3[nH]2)c1	6%
Nc1nc(Nc2ccc(S(N)(=O)=O)cc2)nn1C(=S)Nc1c(F)cccc1F	14%
NC(=O)c1ccc2[nH]c(-c3ccc(Oc4ccc(Cl)cc4)cc3)nc2c1	106%
O=C1Nc2cc(Br)ccc2/C1=C1/Nc2ccccc2/C1=N\O	81%
Oc1ccc(Nc2nc(-c3ccc(Cl)cc3)cs2)cc1	97%
COc1cc2ncnc(Nc3ccc(Oc4ccccc4)cc3)c2cc1OC	14%
c1ccc(-c2n[nH]c3c2oc2ccccc23)cc1	79%
